Results filed as inconclusive are left out. Where a call stands in place of a potency, no number is given. Calls of active or inactive are those of the source. Unless noted, calls follow the shape of the full dose curve.
Potency is read from the fitted curve at half-maximal effect.

Tested on in the first experiment: not listed separately
The experiment can be described thus: qHTS for Inhibitors of the Functional Ribonucleoprotein Complex (vRNP) of Lymphocytic Choriomeningitis Arenaviruses (LCMV): Viability assay - alamar blue signal for LCMV Primary Screen (AID 1347085; calls by dose curve; tested in HEK293 reporter line; also: nearly all actives have a fitted effect of over 80% in size). Conditions: alamar blue viability counter-screen, LCMV vRNP screen cells; series mostly up to 57.5 µM.
Take `CC1=CCC(C(C)C)C=C1` (centres undefined): the Potency result was “inactive”.

In the case of `C=C(C)[C@@H]1CC[C@]2(C(=O)O)CC[C@]3(C)C(CCC4[C@@]5(C)CC[C@H](O)C(C)(C)C5CC[C@]43C)C12` (some centres undefined), the Potency entry was “inactive”.

For the compound `C[C@@H](O)CCCCn1c(=O)c2c(ncn2C)n(C)c1=O`, the Potency entry was “inactive”.

Take `COc1c2c(nc3occc13)C(CC=C(C)C)(OC)C(=O)C=C2` (centres undefined): the Potency result was “inactive”.

On to `CC/C=C\CCCCCO`, for which the Potency result was “inactive”.

Consider `C[C@H]1O[C@@H](n2cc(F)c(=O)[nH]c2=O)[C@H](O)[C@H]1O`, for which the Potency result was “inactive”.

`CC1=CC2OC3CC4OC(=O)C=CC=CC(=O)OCCC(C)C(O)C(=O)OCC2(CC1)C4(C)C31CO1` (centres undefined): the Potency result was “inactive”.

For the compound `C=CC(C)(O)CCC=C(C)C` (centres undefined), the Potency entry was “inactive”.

Take `CC1=CCC[C@H]2[C@H](C1)C(=O)C[C@@H](C)[C@]2(C)CC/C(=C/CO)CO`: the Potency entry is “inactive”.

Consider `CC/C=C\C[C@H](O)/C=C/C=C\C/C=C\C/C=C\CCCC(=O)O`, for which the activity change, negative = lower viability is 7.46% [at 0.757 µM] (inactive).

For the compound `CCn1c(-c2nonc2N)nc2cncc(CNC3CCNCC3)c21`, the Potency was 24.3 µM (active).

Take `C=C(CO)CC1CC(O)[C@]2(C)OC3CC4OC5C[C@]6(C)O[C@]7(C)CCC8OC9C[C@]%10(C)OC%11C(C)=CC(=O)OC%11CC%10OC9C[C@@H](C)C8OC7CC6O[C@]5(C)C/C=C\C4OC3CC2O1` (some centres undefined): the Potency result was “inactive”.

Take `C/C=C(\C)C(=O)O[C@H]1C[C@@]2(C)CCC(C(C)C)C2(O)CC[C@@]1(C)O` (some centres undefined): the Potency result was “inactive”.

With `O=C1C=C(O)c2c(O)cc(O)c(O)c2C1=O`, the Potency result was “inactive”.

Consider `CCCC/C=C/C=C\C=O`, for which the Potency entry was “inactive”.

As to `CC1(C)CCC[C@]2(C)[C@H]3CC(=O)O[C@]3(C)CC[C@@H]12`, the Potency result is “inactive”.

For the compound `CC(C)=CCC/C(C)=C/CC/C(C)=C/CCC1(C)CCc2cc(O)ccc2O1` (centres undefined), the Potency entry was “inactive”.

As to `CCC(C)c1nccnc1OC` (centres undefined), the Potency entry was “inactive”.

`O=C(O)Cc1ccc(O)cc1`: the Potency entry was “inactive”.

Consider `CS(=O)(=O)N1CCN(Cc2cc3nc(-c4cccc5[nH]ncc45)nc(N4CCOCC4)c3s2)CC1`, for which the Potency was 1.22 µM (active).

On to `CC1(C)C2CC1[C@@](C)(O)[C@H](O)C2` (some centres undefined), for which the Potency entry is “inactive”.

Take `OC(CC(O)c1ccccc1)c1ccccc1` (centres undefined): the Potency entry was “inactive”.

As to `CO[C@H]1[C@@H]2C=CO[C@@H](O[C@H]3O[C@@H](CO)[C@H](O)[C@@H](O)[C@@H]3O)[C@@H]2[C@@]2(CO)O[C@@H]12`, the Potency result is “inactive”.

`CC1=C(/C=C/C(C)=C/C=C/C(C)=C/C=C/C=C(C)/C=C/C=C(\C)C=O)C(C)(C)CCC1`: the Potency entry was “inactive”.

A further experiment deals with Nucleoprotein (Lymphocytic choriomeningitis virus (strain Armstrong)) (UniProt P09992). The experiment can be described thus: qHTS for Inhibitors of the Functional Ribonucleoprotein Complex (vRNP) of Lymphocytic Choriomeningitis Arenaviruses (LCMV): LCMV Primary Screen - GLuc reporter signal (AID 1347086). Also: nearly all actives have a fitted effect of over 70% in size. To be noted: LCMV minigenome vRNP cell assay, Gaussia luciferase reporter; series mostly up to 57.5 µM. (In general: In qHTS, concentration-response curves come from the screen itself.)
Chain of Nucleoprotein (Lymphocytic choriomeningitis virus (strain Armstrong)) (P09992 whole entry, looked up): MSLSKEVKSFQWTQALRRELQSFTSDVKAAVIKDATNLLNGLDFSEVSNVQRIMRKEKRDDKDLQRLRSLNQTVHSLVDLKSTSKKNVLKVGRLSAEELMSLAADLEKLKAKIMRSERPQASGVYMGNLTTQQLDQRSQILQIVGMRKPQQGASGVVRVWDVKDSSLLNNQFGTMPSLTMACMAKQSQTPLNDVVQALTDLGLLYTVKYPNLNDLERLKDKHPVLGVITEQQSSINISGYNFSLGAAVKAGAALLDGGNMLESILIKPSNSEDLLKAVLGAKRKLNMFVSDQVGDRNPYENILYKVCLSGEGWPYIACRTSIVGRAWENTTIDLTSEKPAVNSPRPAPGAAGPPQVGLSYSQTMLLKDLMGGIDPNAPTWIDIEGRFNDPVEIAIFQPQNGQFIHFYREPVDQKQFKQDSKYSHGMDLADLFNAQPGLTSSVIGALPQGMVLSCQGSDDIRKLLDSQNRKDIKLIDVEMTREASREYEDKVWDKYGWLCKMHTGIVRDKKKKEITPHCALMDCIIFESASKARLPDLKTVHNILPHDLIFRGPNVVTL
Regarding `COCCOCCOCCOCCOC`, the Potency entry was “inactive”.

Consider `COc1cc2oc(=O)ccc2cc1[C@H](O)[C@@H](O)C(C)(C)O`, for which the Potency entry is “inactive”.

For the compound `COc1ccc(C[C@H]2c3cc(O)c(OC)cc3CC[N+]2(C)[O-])cc1O` (some centres undefined), the Potency result was “inactive”.

As for `O=C(Nc1ncc(SCCN2CCCC2)s1)[C@]1(c2ccc(S(=O)(=O)C3CC3)cc2)C[C@@H]1C1CCCCC1`, the Potency result was “inactive”.

Turning to `CC(C)c1noc(N2CCC(COc3ccc(-c4ccc(S(C)(=O)=O)cc4)nc3)CC2)n1`, the Potency entry is “inactive”.

Turning to `COc1cc(C(=O)O)ccc1O`, the Potency entry was “inactive”.

For the compound `CC(=O)C1CCC2C3CCC4=CC(=O)C=CC4(C)C3CCC12C` (centres undefined), the Potency entry was “inactive”.

Take `O=C(O)[C@@H]1Cc2c([nH]c3ccccc23)C2CCC(=O)N21` (some centres undefined): the Potency result was “inactive”.

Regarding `C=C1C2C[C@H](O)C(C)(C)[C@@]2(O)[C@H](O)C[C@]23C[C@@](C)(O)[C@H](CC[C@H]12)[C@H]3O` (some centres undefined), the Potency entry was “inactive”.

As to `CN1CC(=O)N2C(Cc3c([nH]c4ccccc34)[C@H]2c2ccc3c(c2)OCO3)C1=O` (some centres undefined), the Potency result was “inactive”.

On to `CC1CC(C)C(=O)C1=O` (centres undefined), for which the Potency entry was “inactive”.

As to `COC1[C@@H](OC)C[C@H](C)[C@@H](OC)C2=CC(=O)C=C(NC(=O)/C(C)=C/C=C\[C@H](OC)[C@@H](OC(N)=O)/C(C)=C/[C@@H]1C)C2=O` (some centres undefined), the activity change, negative = inhibition is 12.1% [at 5.82 µM] (inactive).

Regarding `COc1ccc(CC(=O)c2ccc(OC3OC(CO)C(O)C(O)C3O)cc2O)cc1` (centres undefined), the Potency result is “inactive”.

Regarding `COc1c2c(c(OC)c3c1c(=O)c1ccccc1n3C)OCO2`, the Potency result is “inactive”.

Regarding `C[C@H]1CCC2[C@](C)(CO)[C@@H](O)CC[C@]2(C)[C@@]12CCC(CO)(CCO)O2` (some centres undefined), the Potency result is “inactive”.

`CC(C)=CC(=O)O`: the Potency result was “inactive”.

As to `CC1=CCC(C(C)C)C=C1` (centres undefined), the Potency result is “inactive”.

As to `C=C(C)[C@@H]1CC[C@]2(C(=O)O)CC[C@]3(C)C(CCC4[C@@]5(C)CC[C@H](O)C(C)(C)C5CC[C@]43C)C12` (some centres undefined), the Potency result is “inactive”.

For the compound `C[C@@H](O)CCCCn1c(=O)c2c(ncn2C)n(C)c1=O`, the Potency result is “inactive”.

Take `COc1c2c(nc3occc13)C(CC=C(C)C)(OC)C(=O)C=C2` (centres undefined): the Potency result is “inactive”.

In the case of `CC/C=C\CCCCCO`, the Potency entry was “inactive”.

With `C[C@H]1O[C@@H](n2cc(F)c(=O)[nH]c2=O)[C@H](O)[C@H]1O`, the Potency entry is “inactive”.

Take `CC1=CC2OC3CC4OC(=O)C=CC=CC(=O)OCCC(C)C(O)C(=O)OCC2(CC1)C4(C)C31CO1` (centres undefined): the Potency result is “inactive”.

Regarding `C=CC(C)(O)CCC=C(C)C` (centres undefined), the Potency result is “inactive”.

On to `CC1=CCC[C@H]2[C@H](C1)C(=O)C[C@@H](C)[C@]2(C)CC/C(=C/CO)CO`, for which the Potency result is “inactive”.

On to `CC/C=C\C[C@H](O)/C=C/C=C\C/C=C\C/C=C\CCCC(=O)O`, for which the activity change, negative = inhibition was 12.1% [at 0.757 µM] (inactive).

For `CCn1c(-c2nonc2N)nc2cncc(CNC3CCNCC3)c21`, the Potency is 38.5 µM (active).

Turning to `C=C(CO)CC1CC(O)[C@]2(C)OC3CC4OC5C[C@]6(C)O[C@]7(C)CCC8OC9C[C@]%10(C)OC%11C(C)=CC(=O)OC%11CC%10OC9C[C@@H](C)C8OC7CC6O[C@]5(C)C/C=C\C4OC3CC2O1` (some centres undefined), the Potency result was “inactive”.

For the compound `C/C=C(\C)C(=O)O[C@H]1C[C@@]2(C)CCC(C(C)C)C2(O)CC[C@@]1(C)O` (some centres undefined), the Potency result is “inactive”.

`O=C1C=C(O)c2c(O)cc(O)c(O)c2C1=O`: the Potency entry was “inactive”.

In the case of `CCCC/C=C/C=C\C=O`, the Potency result was “inactive”.

Consider `CC1(C)CCC[C@]2(C)[C@H]3CC(=O)O[C@]3(C)CC[C@@H]12`, for which the Potency entry was “inactive”.

For `CC(C)=CCC/C(C)=C/CC/C(C)=C/CCC1(C)CCc2cc(O)ccc2O1` (centres undefined), the Potency entry was “inactive”.

With `CCC(C)c1nccnc1OC` (centres undefined), the Potency entry was “inactive”.

As to `O=C(O)Cc1ccc(O)cc1`, the Potency result is “inactive”.

With `CS(=O)(=O)N1CCN(Cc2cc3nc(-c4cccc5[nH]ncc45)nc(N4CCOCC4)c3s2)CC1`, the Potency is 1.37 µM (active).

Take `CC1(C)C2CC1[C@@](C)(O)[C@H](O)C2` (some centres undefined): the Potency entry is “inactive”.

Regarding `OC(CC(O)c1ccccc1)c1ccccc1` (centres undefined), the Potency result is “inactive”.

Turning to `CO[C@H]1[C@@H]2C=CO[C@@H](O[C@H]3O[C@@H](CO)[C@H](O)[C@@H](O)[C@@H]3O)[C@@H]2[C@@]2(CO)O[C@@H]12`, the Potency entry was “inactive”.

On to `CC1=C(/C=C/C(C)=C/C=C/C(C)=C/C=C/C=C(C)/C=C/C=C(\C)C=O)C(C)(C)CCC1`, for which the Potency result was “inactive”.

These data come from PubChem BioAssay (NCATS).
